Calls of active or inactive are those of the source. Entries that show only a call come without a potency. Calls come from the whole dose curve; as a rule, active = well fitted curve in the direction sought with a large enough effect in the repeat runs; inconclusive = weak or mixed curves; inactive = flat fitted curve, though single readings scatter.

Experimental findings from PubChem BioAssay (Tox21) are described below.

This experiment can be described thus: qHTS assay to test for compound auto fluorescence at 590 nm (red) in HEK293 cells (AID 720679). To be noted: red autofluorescence 540/590 nm; series mostly up to 91.3 µM. An excerpt:
National Center for Advancing Translational Sciences [NCATS]
NIH Chemical Genomics Center [NCGC]
U.S. Environmental Protection Agency [EPA]
National Institutes of Environmental Health Sciences [NIEHS]
National Toxicology Program [NTP]
U.S. Food and Drug Administration [FDA]
Compound auto fluorescence often interferes with screening of the compound library against various biological targets and signaling pathways. Some of these compounds may have fluorophoric properties. Such properties may interfere with the assay outputs resulting in false positives and/or negatives. To decrease such complications and ensure the compound activities are relevant in terms of biological response, the Tox21 10K compound library was screened for auto fluorescence.
From the fluorophores used as reporter signals in our screening assays, the auto fluorescence equivalencies of compounds against three fluorophores have been evaluated: Triamterene, Fluorescein and Rose Bengal sodium for blue, green and red fluorescence, respectively. The fluorescence intensities were measured using Excitation/Emission wavelengths at 405/460nm, 485/535nm and 540/590nm for blue, green and red labels, respectively. This assay includes the red fluorescence data.
Tox21 Assay Protocol Summary:
2,000 HEK293 cells in 5 uL of culture medium containing 10% dialyzed FBS per well were dispensed into black wall/clear bottom 1536-well plates using a Multidrop Combi Dispenser (Thermo Scientific). The assay plates were incubated for 4-5 hr at 37C to allow cell attachment to the well bottom, followed by the transfer of 23 nL compound or DMSO vehicle by a pintool work station (Kalypsys, San Diego, CA). After the assay plates were incubated overnight at 37C and 5% CO2, fluorescence intensities in the assay plates were measured by an Envision (PerkinElmer, Shelton, CT) plate reader using three labels for measuring blue, green and red fluorescence at […] 460, 535 and 590nm respectively.
(In general: qHTS replaces the single test concentration by a dilution series.)
`CCc1cccc(CC)c1NC(=O)CN(CC(=O)O)CC(=O)O`: the fluorescence, % of fluorescent control is -0.732% [at 18.6 µM] (inactive).
As for `CC[C@H](C)COC(=O)/C=C/c1ccc(N=Cc2ccc(OC)cc2)cc1`, the Potency result is “inactive”.
With `Clc1nnc(Cl)c2ccccc12`, the Potency result was “inactive”.
Consider `C=C(C)c1cccc(C(=C)C)c1`, for which the Potency result is “inactive”.
In the case of `Cc1cc(C(C)(C)C)c(O)c(C)c1Cn1c(=O)n(Cc2c(C)cc(C(C)(C)C)c(O)c2C)c(=O)n(Cc2c(C)cc(C(C)(C)C)c(O)c2C)c1=O`, the Potency entry is “inactive”.
As to `O=C(O)c1cc(-c2ccc(F)cc2F)ccc1O`, the fluorescence, % of fluorescent control is -0.141% [at 18.6 µM] (inactive).
Consider `ClCCl`, for which the Potency entry was “inactive”.
For `CCC(=O)OC(=O)CC`, the Potency entry was “inactive”.
In the case of `COC(=O)Nc1nc2ccc(C(=O)c3ccccc3)cc2[nH]1`, the fluorescence, % of fluorescent control is 0.41% [at 18.6 µM] (inactive).
Turning to `Oc1ccccc1O`, the Potency result was “inactive”.
In the case of `c1cnccn1`, the Potency entry was “inactive”.
With `OC[C@H]1O[C@H](O[C@H]2O[C@H](CO)[C@@H](O)[C@H](O)[C@H]2O)[C@H](O)[C@@H](O)[C@@H]1O`, the Potency result was “inactive”.
Still for that read-out and setting: under `CCCCCc1ccc(Cl)cc1` stands “inactive”.
On to `CCCCCCCCCCCCCCCC[N+](C)(C)CC`, for which the Potency result is “inactive”.
For `C/C=C/C=C/COC(=O)C(C)C`, the Potency entry was “inactive”.
On the same count and under the same terms, under `Oc1c(I)cc(Cl)c2cccnc12` stands “inactive”; under `CCC(=O)C(=O)CC`, “inactive”; under `CNc1ccc([N+](=O)[O-])cc1`, “inactive”.
`COC(=O)C1=C(C)NC(C)=C(C(=O)OCCN2CCN(C(c3ccccc3)c3ccccc3)CC2)C1c1cccc([N+](=O)[O-])c1` (stereo not given): the Potency entry was “inactive”.
In the case of `CCCCCC/C=C\CCCCCCCC(=O)O`, the Potency result is “inactive”.
In the case of `[Cl][Pt-2]([Cl])([Cl])[Cl]`, the Potency result is “inactive”.
In the case of `OC/C=C/CO`, the Potency entry is “inactive”.
As for `CC(C)Cn1cnc2c(N)nc3ccccc3c21`, the Potency result was “inactive”.
In the case of `O=C(O)c1ccc2cc(C(=O)O)ccc2c1`, the Potency result is “inactive”.
Turning to `Cc1c(C)c2c(c(C)c1O)CC[C@@](C)(CCC[C@H](C)CCC[C@H](C)CCCC(C)C)O2`, the Potency entry was “inactive”.
`CC(CO)Oc1ccccc1` (stereo not given): the Potency result is “inactive”.
`CC(C)=CCC1=C(O)c2ccccc2C(=O)C1=O`: the Potency result is “inactive”.
As for `Cc1ccc(-c2ccccc2)cc1`, the Potency result is “inactive”.
On to `O=[N+]([O-])c1ccc(O)cc1C(F)(F)F`, for which the Potency result is “inactive”.
On the same count and under the same terms, the result for `CC(C)NC[C@@H](O)COc1ccc(CC(N)=O)cc1` reads “inactive”.
Regarding `CN(C)c1ccc(C(=C2C=CC(=[N+](C)C)C=C2)c2ccc(N(C)C)cc2)cc1`, the Potency result was “inactive”.
As for `CCCCCC(C)OC(=O)COc1ccc(Cl)c2cccnc12` (stereo not given), the Potency entry was “inactive”.
Consider `COC(=O)c1ccccc1C`, for which the Potency result is “inactive”.
Still for that read-out and setting: the result for `Cc1cccc2cccnc12` reads “inactive”; that for `O=S(=O)(O)c1ccc(N=Nc2c(O)ccc3ccccc23)cc1`, “inactive”.
Consider `CCC(C)(CCC(C)C)C(=O)[O][Sn]([CH3])([CH3])[O]C(=O)C(C)(CC)CCC(C)C` (stereo not given), for which the Potency result is “inactive”.
Take `O=C1CCc2ccc(OCCCCN3CCN(c4cccc(Cl)c4Cl)CC3)cc2N1`: the Potency result is “inactive”.
For `C=CC(C)(CCC=C(C)C)OC=O` (stereo not given), the Potency entry is “inactive”.
Consider `S=c1nccc[nH]1`, for which the Potency entry was “inactive”.
Turning to `CC1=CCC(=C(C)C)CC1`, the Potency entry is “inactive”.
